Tests used:
Test in all cases: growth AUC relative to DMSO control (median of replicates) (fraction); higher = more growth (less inhibition), active = hit call of the paper
Details in all cases: 20 µM; 24 h;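 active = AUC reduced over 20% with Padj below 0.05 in at least 2 of 3 replicates; inactive = otherwise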
Akkermansia muciniphila = test system: Akkermansia muciniphila
Method in brief: (§1)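 Gut bacterial monocultures were grown anaerobically at 37 °C in mGAM from a starting OD600 of 0.05 with 20 µM compound (1% DMSO), in round-bottom 96-well plates under pierced gas-permeable seals, and OD600 was read hourly for 24 h. With the minimum OD set to 0, area under the growth curve was normalised to the plate median of solvent-only wells, or to row and column medians on the industrial chemical plate. Each value is the median of three biological replicates grown on separate days.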

Bacteroides caccae = test system: Bacteroides caccae
Method in brief: as §1

Bacteroides clarus = test system: Bacteroides clarus
Method in brief: as §1

Bacteroides dorei = test system: Bacteroides dorei
Method in brief: as §1

Bacteroides stercoris = test system: Bacteroides stercoris
Method in brief: as §1

[1] = test system: Bacteroides thetaiotaomicron
Method in brief: as §1

Bacteroides uniformis = test system: Bacteroides uniformis
Method in brief: as §1

[2] = test system: Bifidobacterium longum subsp. longum
Method in brief: as §1

Clostridium difficile = test system: Clostridium difficile
Method in brief: as §1

Collinsella aerofaciens = test system: Collinsella aerofaciens
Method in brief: as §1

Coprococcus comes = test system: Coprococcus comes
Method in brief: as §1

Escherichia coli ED1a = test system: Escherichia coli ED1a
Method in brief: as §1

Escherichia coli IAI1 = test system: Escherichia coli IAI1
Method in brief: as §1

Eubacterium rectale = test system: Eubacterium rectale
Method in brief: as §1

[3] = test system: Fusobacterium nucleatum subsp. animalis
Method in brief: as §1

Lactobacillus gasseri = test system: Lactobacillus gasseri
Method in brief: as §1

Lactobacillus paracasei = test system: Lactobacillus paracasei
Method in brief: as §1

Odoribacter splanchnicus = test system: Odoribacter splanchnicus
Method in brief: as §1

[4] = test system: Parabacteroides distasonis
Method in brief: as §1

Parabacteroides merdae = test system: Parabacteroides merdae
Method in brief: as §1

Row | SMILES | growth AUC (Akkermansia muciniphila) | growth AUC (Bacteroides caccae) | growth AUC (Bacteroides clarus) | growth AUC (Bacteroides dorei) | growth AUC (Bacteroides stercoris) | growth AUC [1] | growth AUC (Bacteroides uniformis) | growth AUC [2] | growth AUC (Clostridium difficile) | growth AUC (Collinsella aerofaciens) | growth AUC (Coprococcus comes) | growth AUC (Escherichia coli ED1a) | growth AUC (Escherichia coli IAI1) | growth AUC (Eubacterium rectale) | growth AUC [3] | growth AUC (Lactobacillus gasseri) | growth AUC (Lactobacillus paracasei) | growth AUC (Odoribacter splanchnicus) | growth AUC [4] | growth AUC (Parabacteroides merdae)
1 | O=C(Nc1ccc(F)cc1-c1ccc(Cl)c(Cl)c1)c1cn[nH]c1C(F)F | 1.02 (inactive) | 0.865 (inactive) | 0.724 (active) | 0.968 (inactive) | 0.349 (active) | 0.635 (active) | 0.689 (active) | 0.952 (inactive) | 0.971 (inactive) | 1.01 (inactive) | 0.916 (inactive) | 0.974 (inactive) | 0.945 (inactive) | 0.82 (inactive) | 0.983 (inactive) | 0.814 (inactive) | 0.953 (inactive) | 0.553 (active) | 0.373 (active) | 0.779 (active)
2 | CC(C)N(C(=O)CS(=O)(=O)[O-])c1ccc(F)cc1.[Na+] | 0.977 (inactive) | 1.02 (inactive) | 0.979 (inactive) | 0.984 (inactive) | 0.966 (inactive) | 0.948 (inactive) | 1.04 (inactive) | 0.944 (inactive) | 1.05 (inactive) | 0.957 (inactive) | 0.982 (inactive) | 0.983 (inactive) | 0.984 (inactive) | 1.02 (inactive) | 0.956 (inactive) | 1.01 (inactive) | 0.957 (inactive) | 1.13 (inactive) | 1.02 (inactive) | 0.995 (inactive)
3 | CN(C)C(=O)Nc1ccccc1 | 0.854 (inactive) | 1.03 (inactive) | 0.981 (inactive) | 1 (inactive) | 1.07 (inactive) | 0.994 (inactive) | 0.978 (inactive) | 1.01 (inactive) | 1.01 (inactive) | 0.984 (inactive) | 0.965 (inactive) | 0.951 (inactive) | 0.978 (inactive) | 0.978 (inactive) | 0.961 (inactive) | 1.03 (inactive) | 0.949 (inactive) | 1.04 (inactive) | 1.05 (inactive) | 1.02 (inactive)
4 | O=S(=O)(Oc1ccc(Cl)cc1Cl)c1ccccc1 | 0.953 (inactive) | 0.956 (inactive) | 1 (inactive) | 0.939 (inactive) | 0.967 (inactive) | 1.01 (inactive) | 0.996 (inactive) | 1.1 (inactive) | 1.01 (inactive) | 0.98 (inactive) | 1.03 (inactive) | 0.98 (inactive) | 0.986 (inactive) | 1.02 (inactive) | 0.938 (inactive) | 1.03 (inactive) | 1.14 (inactive) | 1.09 (inactive) | 0.972 (inactive) | 1.02 (inactive)
5 | O=C(O)COc1ccc(Cl)c2cccnc12 | 0.981 (inactive) | 1.03 (inactive) | 1.03 (inactive) | 0.976 (inactive) | 1.14 (inactive) | 0.997 (inactive) | 1 (inactive) | 0.99 (inactive) | 0.954 (inactive) | 1.02 (inactive) | 0.997 (inactive) | 1.05 (inactive) | 1.04 (inactive) | 1.02 (inactive) | 1.11 (inactive) | 1.07 (inactive) | 1.01 (inactive) | 1.01 (inactive) | 1 (inactive) | 1 (inactive)
6 | CC1(C)C(=O)Oc2ccc(OS(C)(=O)=O)cc21 | 1.03 (inactive) | 1.05 (inactive) | 0.993 (inactive) | 1.02 (inactive) | 1.06 (inactive) | 0.988 (inactive) | 0.986 (inactive) | 0.988 (inactive) | 0.99 (inactive) | 0.997 (inactive) | 0.992 (inactive) | 0.984 (inactive) | 1.01 (inactive) | 1.03 (inactive) | 1.1 (inactive) | 0.983 (inactive) | 0.965 (inactive) | 0.993 (inactive) | 1.01 (inactive) | 0.979 (inactive)
7 | COC(=O)c1c(Cl)ccc(Cl)c1OC | 1.02 (inactive) | 1 (inactive) | 1.01 (inactive) | 1.04 (inactive) | 0.942 (inactive) | 1.02 (inactive) | 1 (inactive) | 1.04 (inactive) | 1.04 (inactive) | 1.04 (inactive) | 1.04 (inactive) | 1.04 (inactive) | 1.03 (inactive) | 0.969 (inactive) | 0.968 (inactive) | 0.979 (inactive) | 0.921 (inactive) | 1.04 (inactive) | 1.05 (inactive) | 1.01 (inactive)
8 | CCOC(=O)[C@@H](C)Oc1ccc(Oc2cnc3cc(Cl)ccc3n2)cc1 | 0.987 (inactive) | 0.9 (inactive) | 0.965 (inactive) | 0.967 (inactive) | 0.996 (inactive) | 0.998 (inactive) | 0.947 (inactive) | 1.01 (inactive) | 1.01 (inactive) | 1.01 (inactive) | 0.983 (inactive) | 0.997 (inactive) | 1.01 (inactive) | 1.01 (inactive) | 0.992 (inactive) | 1.03 (inactive) | 0.917 (inactive) | 0.984 (inactive) | 1.02 (inactive) | 0.99 (inactive)
9 | CC(C)OC(=O)[C@@H](C)N(C(=O)c1ccccc1)c1ccc(F)c(Cl)c1 | 0.996 (inactive) | 0.961 (inactive) | 0.99 (inactive) | 1.02 (inactive) | 0.99 (inactive) | 0.984 (inactive) | 1.04 (inactive) | 1.01 (inactive) | 0.978 (inactive) | 0.954 (inactive) | 1.05 (inactive) | 1.03 (inactive) | 1 (inactive) | 1.27 (inactive) | 1.1 (inactive) | 0.933 (inactive) | 1.09 (inactive) | 0.977 (inactive) | 1 (inactive) | 1.01 (inactive)
10 | CCOCCOC(=O)C(C)Oc1ccc(Oc2ncc(C(F)(F)F)cc2Cl)cc1 (stereo not given) | 1.02 (inactive) | 0.955 (inactive) | 0.968 (inactive) | 0.948 (inactive) | 0.903 (inactive) | 0.998 (inactive) | 0.903 (inactive) | 1.01 (inactive) | 1.01 (inactive) | 1.03 (inactive) | 0.989 (inactive) | 0.996 (inactive) | 0.986 (inactive) | 1.05 (inactive) | 1.05 (inactive) | 0.952 (inactive) | 1.02 (inactive) | 1.07 (inactive) | 0.859 (inactive) | 0.991 (inactive)
11 | O=S(=O)(Oc1ccc(Cl)cc1)c1ccccc1 | 0.785 (inactive) | 0.959 (inactive) | 0.967 (inactive) | 0.941 (inactive) | 0.874 (inactive) | 0.964 (inactive) | 0.972 (inactive) | 1.01 (inactive) | 1 (inactive) | 0.978 (inactive) | 0.997 (inactive) | 0.981 (inactive) | 0.967 (inactive) | 0.874 (inactive) | 0.872 (inactive) | 0.99 (inactive) | 1.08 (inactive) | 0.987 (inactive) | 0.974 (inactive) | 0.957 (inactive)
12 | CNC(=O)/C(=N/OC)c1ccccc1COc1cc(C(=O)O)ccc1C | 1.01 (inactive) | 0.982 (inactive) | 1.03 (inactive) | 0.979 (inactive) | 0.967 (inactive) | 0.998 (inactive) | 1.01 (inactive) | 0.998 (inactive) | 0.991 (inactive) | 1 (inactive) | 0.984 (inactive) | 1.05 (inactive) | 0.978 (inactive) | 0.963 (inactive) | 0.949 (inactive) | 1.1 (inactive) | 0.98 (inactive) | 0.987 (inactive) | 1.01 (inactive) | 0.973 (inactive)
13 | COC1CCC2(CC1)NC(=O)C(O)(c1cc(C)ccc1C)C2=O (stereo not given) | 1 (inactive) | 0.984 (inactive) | 1.02 (inactive) | 1.03 (inactive) | 1.15 (inactive) | 1.01 (inactive) | 1.02 (inactive) | 1.05 (inactive) | 1.02 (inactive) | 0.981 (inactive) | 1.03 (inactive) | 1.01 (inactive) | 1.02 (inactive) | 1.1 (inactive) | 1.16 (inactive) | 1.02 (inactive) | 1.06 (inactive) | 1.06 (inactive) | 1.02 (inactive) | 1.06 (inactive)
14 | CON=C(Cc1cccnc1)c1ccc(Cl)cc1Cl | 1.06 (inactive) | 0.889 (inactive) | 0.971 (inactive) | 0.938 (inactive) | 1.28 (inactive) | 0.91 (inactive) | 0.921 (inactive) | 0.998 (inactive) | 1 (inactive) | 0.945 (inactive) | 0.94 (inactive) | 1 (inactive) | 0.986 (inactive) | 0.919 (inactive) | 1.03 (inactive) | 1.03 (inactive) | 1.18 (inactive) | 0.821 (inactive) | 1.04 (inactive) | 1.01 (inactive)
15 | Cn1cc(C(=O)Nc2ccccc2-c2cc(F)c(F)c(F)c2)c(C(F)F)n1 | 0.832 (inactive) | 0.995 (inactive) | 0.937 (inactive) | 0.972 (inactive) | 0.931 (inactive) | 0.93 (inactive) | 0.984 (inactive) | 0.919 (inactive) | 0.98 (inactive) | 0.987 (inactive) | 0.97 (inactive) | 0.985 (inactive) | 0.987 (inactive) | 0.937 (inactive) | 0.873 (inactive) | 0.995 (inactive) | 0.943 (inactive) | 0.964 (inactive) | 0.916 (inactive) | 0.937 (inactive)

Source: the supplement of paper PMC12669032
